Bioassay records as filed in PubChem.
The list is not random: actives were taken first. Their share in the collection is about 7.7%.
FMDV antiviral: foot and mouth disease virus antiviral activity; FMDV antiviral cell-based qHTS; 410,000 compounds, 1.2% hits; AID 1159524; Potency, µM (top dose mostly 57.9 µM), for inactives: at the highest dose activity change, negative = inhibition, hits mostly inhibitors; calls by dose curve; tested in HEK293T cells; further: read-out not given here; potency means the concentration at half of the fitted maximal effect; nearly all actives have a fitted effect of over 45% in size
Giardia FBPA inh: inhibitors of Giardia lamblia fructose-1,6-bisphosphate aldolase; purified Giardia FBPA; Potency, µM (series often up to 59.6 µM), inactives show at the top dose activity, negative = inhibition, hits mostly inhibitors; 290,000 compounds, 0.71% hits; further: potency means the concentration at half of the fitted maximal effect; nearly all actives have a fitted effect of over 55% in size
Target sequence (A8B2U2 whole entry, looked up): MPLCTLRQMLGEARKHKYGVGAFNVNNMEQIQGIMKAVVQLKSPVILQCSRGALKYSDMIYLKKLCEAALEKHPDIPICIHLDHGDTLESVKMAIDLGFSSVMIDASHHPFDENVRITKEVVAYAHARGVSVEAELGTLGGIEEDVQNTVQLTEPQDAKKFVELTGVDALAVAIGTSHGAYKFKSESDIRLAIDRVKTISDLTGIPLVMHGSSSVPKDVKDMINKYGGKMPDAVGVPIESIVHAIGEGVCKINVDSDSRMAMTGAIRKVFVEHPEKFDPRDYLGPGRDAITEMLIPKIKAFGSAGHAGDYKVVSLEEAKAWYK
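40 nM FBPA preincubated 10 min at RT with compound (up to 57.5 uM final), then substrate plus GAPDH/TPI/NAD/arsenate coupling and diaphorase/resazurin added. Fluorescence read after 20 min at RT, 525/598 nm.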
Sm TGR block: inhibitors of Schistosoma mansoni thioredoxin glutathione reductase | purified TGR, DTNB reduction, TNB absorbance 405 nm | Potency, µM (series often up to 114 µM), for inactives: at the top dose activity change, negative = inhibition, most hits filed as inhibitors | 360,000 compounds, 3% hits; further: potency means the concentration at half of the fitted maximal effect; nearly all actives have a fitted effect of over 60% in size
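Kinetic colorimetric format: TGR-catalysed, NADPH-driven DTNB reduction monitored via TNB absorbance. Enzyme dispensed at 20 nM; compound exposure 15 min at room temperature before reaction start.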
TbPYK inhibitor: inhibitors of Trypanosoma brucei pyruvate kinase; TbPYK enzyme, Kinase-Glo Plus ATP luminescence, 45 min; 410,000 compounds, 0.12% hits; AID 624173; Potency, µM (top dose mostly 76.8 µM), for the others: top-dose activity, negative = inhibition, actives largely listed as inhibitors; further: potency means the concentration at half of the fitted maximal effect; nearly all actives have a fitted effect of over 50% in size
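Activity of T. brucei pyruvate kinase was followed by Kinase-Glo Plus luminescence after the enzyme reacted 45 min at room temperature with 130 uM ADP (final) and substrate. Test compounds were added before ADP at multiple concentrations.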
RE007 growth inh: less growth of the S. pombe RE007 Vpr strain; AID 651644; S. pombe RE007 Vpr strain, BacTiter-Glo ATP luminescence, 24 h; 360,000 compounds, 0.21% hits; Potency, µM (top dose mostly 92.2 µM), without a hit: at the top dose activity change, negative = less growth, most hits filed as inhibitors; active means well fitted falling curve with a large enough effect; inconclusive means small, poorly fitted or top-dose-only effect; inactive means no such curve, though single readings can be large or run the other way; further: potency means the concentration at half of the fitted maximal effect; nearly all actives have a fitted effect of over 50% in size
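Fission yeast RE007 carrying one integrated HIV-1 vpr copy, seeded at OD 0.01 in PMG+AL medium with 23 nL pinned compound. Grown 24 h at 30 degrees; viability read by BacTiter-Glo luminescence after 5 min.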
HCMV antiviral: blocks human cytomegalovirus replication. 410,000 compounds, 4.5% hits. HFF cells, HCMV-luciferase reporter, 72 h; active compounds read low. activity change, negative = inhibition, % at 57.5 µM; in the data active means activity change below about -60%; inconclusive means no clear call, values can overlap the other calls; inactive means above about -39%
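HFF cells seeded 16 h at 37C, treated with compounds, infected with luciferase-reporter HCMV at MOI 1 PFU/cell; luciferase read at 72 h post infection, normalized to buffer-only and Salinomycin controls.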
* marks the source's active call; other numbers are inactive results; [ ] = remark or other dose. Unless noted, the call rests on the fitted dose curve; in most records, active means well fitted curve in the direction sought with a large enough effect; inconclusive means small, poorly fitted or top-dose-only effect, or another doubt; inactive means no such curve, though single readings can be large; an effect the other way counts as inactive or inconclusive. On the % scale 0 is the no-effect control and ±100 the full control effect.

COc1ccc(S(=O)(=O)N2CCOCC2)cc1C(=O)NCc1c(C)nn(Cc2ccccc2)c1C was read as FMDV antiviral 4%, TbPYK inhibitor 2%, RE007 growth inh 17% and HCMV antiviral -14.
`CCNC(=O)c1ccc2c(c1)C1C3CCC(C3)C1C(c1ccccc1)N2` (centres undefined) gave FMDV antiviral -18%, Giardia FBPA inh 0%, Sm TGR block 6%, TbPYK inhibitor 16%, RE007 growth inh 1% and HCMV antiviral -63*.
Cc1nn(CCCC(=O)Nc2cc(C(F)(F)F)ccc2Cl)c(=O)c2c1sc1ccccc12 was read as FMDV antiviral -22%, Sm TGR block 5%, TbPYK inhibitor -8% and HCMV antiviral 22.
CCOC(=O)[C@H]1[C@H]2COc3ccccc3[C@@H]2N2C(=O)c3cc(OC)ccc3NC(=O)[C@@]12C was read as FMDV antiviral -10%, Sm TGR block 0%, TbPYK inhibitor 2%, RE007 growth inh 16% and HCMV antiviral -17.
`Cn1c(=O)c(C#N)c(-c2ccc(F)cc2)c2cc(C(=O)c3cc(Cl)cc(Cl)c3O)cnc21` gave FMDV antiviral inconclusive, Giardia FBPA inh -6%, Sm TGR block -3%, TbPYK inhibitor 1%, RE007 growth inh -4% and HCMV antiviral -61*.
For Cc1ccc(C)c(N2CCN(C(=O)C3CCCN(S(=O)(=O)c4cccc5nsnc45)C3)CC2)c1 (centres undefined) the results were FMDV antiviral inconclusive, Sm TGR block -3%, TbPYK inhibitor 5% and HCMV antiviral -18.
COc1ccc(-c2c3c(=O)n(C)c(=O)n(C)c3c3c(-c4ccc(C)cc4)nc4ccccc4n23)cc1 was read as FMDV antiviral -24%, Sm TGR block -2%, TbPYK inhibitor 9% and HCMV antiviral 27.
COc1ccc(O)c(CNn2c(-c3ccc(Br)cc3)nc3ccccc3c2=O)c1 was read as FMDV antiviral inconclusive, Giardia FBPA inh 14%, Sm TGR block -5%, TbPYK inhibitor 2%, RE007 growth inh -12% and HCMV antiviral -74*.
For O=C(O)c1cc(-c2cc3ccccc3o2)nn1-c1ccccc1 the results were FMDV antiviral 14%, Giardia FBPA inh 6%, Sm TGR block -9%, TbPYK inhibitor -3%, RE007 growth inh -5% and HCMV antiviral 6.
Screening CC(O)(CS(=O)(=O)c1cccc(C(F)(F)F)c1)C(=O)Nc1ccc(C(F)(F)F)cc1 (centres undefined) returned FMDV antiviral -12%, Giardia FBPA inh -8%, Sm TGR block -31%, TbPYK inhibitor -6%, RE007 growth inh -7% and HCMV antiviral -3.
CCOc1ccc(NC(=O)c2oc(=O)c3ccccc3c2-c2ccc(C)cc2)cc1 was read as FMDV antiviral -29%, Sm TGR block 6%, TbPYK inhibitor 6% and HCMV antiviral 9.
`COc1ccc(OC)c(/C=C/c2c([N+](=O)[O-])c(=O)n(C)c(=O)n2C)c1` gave FMDV antiviral -23%, Giardia FBPA inh 4%, Sm TGR block -7%, TbPYK inhibitor 1%, RE007 growth inh -6% and HCMV antiviral -5.
CCCNC(=O)c1ccccc1NC(=O)c1nsc2ccccc12 was read as FMDV antiviral 0%, Sm TGR block 6%, TbPYK inhibitor -12% and HCMV antiviral 37.
Screening CN1C(=O)/C(=C\c2ccncc2)SC1=Nc1ccccc1 returned FMDV antiviral inconclusive, Giardia FBPA inh 4%, Sm TGR block 2%, TbPYK inhibitor 1%, RE007 growth inh -23% and HCMV antiviral -67*.
`CCCCN(C(=O)CC1CCCC1)c1c(N)n(CCC)c(=O)[nH]c1=O` gave FMDV antiviral 1%, Sm TGR block 0.56µM*, TbPYK inhibitor -10%, RE007 growth inh -3% and HCMV antiviral -4.
CCc1ccccc1NC(=O)c1cc(S(=O)(=O)N2CCCC2)cn1C was read as FMDV antiviral -11%, Sm TGR block 0%, TbPYK inhibitor 5% and HCMV antiviral -19.
Cc1ccc2c(c1)[C@H]1[C@H](CO2)[C@H](c2ccccc2)[C@]2(C)C(=O)Nc3ccccc3C(=O)N12 was read as FMDV antiviral 0%, TbPYK inhibitor 2%, RE007 growth inh 5% and HCMV antiviral -76*.
`O=C(Nc1ccc(F)cc1)c1nc(S(=O)(=O)Cc2ccccc2)ncc1Cl` gave FMDV antiviral inconclusive, Sm TGR block 6.3µM*, TbPYK inhibitor -6%, RE007 growth inh 2% and HCMV antiviral -112*.
COc1ccc(-n2c(-c3ccccc3Br)nc3ccccc3c2=O)cc1 was read as FMDV antiviral -5%, Giardia FBPA inh 2%, Sm TGR block 1%, TbPYK inhibitor 8%, RE007 growth inh 5% and HCMV antiviral -63*.
CC(C)(C)c1ccc(-c2cc(NC(=O)Cc3c[nH]c4ccccc34)ccc2Nc2cccnc2)cc1 was read as HCMV antiviral 57.
CC[N+]12CCC(CC1)C(=C(c1ccccc1)c1ccccc1)C2 was read as FMDV antiviral -24%, Giardia FBPA inh -1%, Sm TGR block -4%, TbPYK inhibitor -8%, RE007 growth inh -8% and HCMV antiviral -61*.
For Cc1ccc(S(=O)(=O)Nc2ccc(NC(=O)CN3CCCCC3)c(Cl)c2)cc1 the results were FMDV antiviral -7%, Giardia FBPA inh 3%, Sm TGR block -22%, RE007 growth inh 12%[3.69 µM] and HCMV antiviral -102*.
COc1ccc(S(=O)(=O)N(C)CC(=O)N2CCN(c3ccccc3)CC2)cc1 was read as FMDV antiviral -20%, Giardia FBPA inh -9%, Sm TGR block -9%, TbPYK inhibitor -2%, RE007 growth inh -3% and HCMV antiviral -3.
Oc1ccc(O)c2c1C1c3ccccc3C2c2ccccc21 was read as Giardia FBPA inh 2% and Sm TGR block 5µM*.
For CC(C)NS(=O)(=O)c1ccc2c(c1)oc(=O)n2C the results were FMDV antiviral 5%, Giardia FBPA inh -2%, Sm TGR block 89µM*, TbPYK inhibitor 0%, RE007 growth inh 22% and HCMV antiviral -18.
COc1cc(-n2c(N)c(C(=O)NCc3ccco3)c3nc4ccccc4nc32)cc(OC)c1OC was read as FMDV antiviral -13%, Giardia FBPA inh -29%, Sm TGR block 25µM*, TbPYK inhibitor -11%, RE007 growth inh 0% and HCMV antiviral -39.
`Cc1nn(C)c(C)c1CN(C)S(=O)(=O)c1ccc2ccccc2c1` gave FMDV antiviral -1%, Giardia FBPA inh 0%, Sm TGR block 0%, TbPYK inhibitor -2%, RE007 growth inh 5% and HCMV antiviral -82*.
